Molecules are shown by their SMILES. Among all 340,000 compounds or so, about 1,000 (0.29%) were called active. Only a sample is shown. Entries with a potency or affinity are not part of this list. Unmarked numbers belong to inactive results. Rule as the data show it: inconclusive = inhibition above about 27% without an active follow-up result; inactive = below that.

A short description of this experiment: NS1A inhibition, H1N1 influenza, cell based functional assay (AID 504329). The conditions noted are these: percent inhibition, at 12.5 µM, active compounds read high.
With `CC(=O)c1cccc(NC(=O)C2CCN(C(=O)c3cccs3)CC2)c1`, the inhibition was -11.1%. As for `Cc1ccc(SCC(=O)OCC(=O)Nc2ccc3[nH]c(=O)[nH]c3c2)cc1C`, the inhibition was -0.9%. On to `COc1ccccc1NC(=O)/C(=C\c1cccs1)NC(=O)c1ccco1`, for which the inhibition is 2.01%. Take `COc1ccc2c(COC(=O)CC3Sc4ccccc4NC3=O)cc(=O)oc2c1` (centres undefined): the inhibition was -3.14%. `Cc1c(NC(=O)NCc2ccccc2)c(=O)n(-c2ccccc2)n1C`: the inhibition is 0.65%. As to `Cc1c(NC(=O)CN2C(=O)C(=O)N(Cc3ccccc3)C2=O)c(=O)n(-c2ccccc2)n1C`, the inhibition was -4.35%. For the compound `COc1ccc(/C=N/NC(=O)c2cc(C)oc2C)cc1OCc1ccccc1`, the inhibition is 9.7%. Consider `COc1ccc(/C=N/NC(=O)c2ccco2)cc1OCc1ccccc1`, for which the inhibition is 0.58%. In the case of `CC(C)CCNC(=O)NC(=O)COc1ncnc2sccc12`, the inhibition was -13.5%.

In the case of `O=C(CSc1nncs1)Nc1cc(S(=O)(=O)N2CCOCC2)ccc1N1CCCC1`, the inhibition is -2.14%. In the case of `O=C(COc1ccccc1[N+](=O)[O-])N1CCN(C(=O)c2ccco2)CC1`, the inhibition was 8.66%. For `CCOc1ccc2c(c1)C(=NNC(=O)c1ccccn1)c1cc(OCC)ccc1-2`, the inhibition is 7.92%. Take `COc1ccc2c(c1)C(=NNC(=O)c1ccccn1)c1cc(OC)ccc1-2`: the inhibition is -2.18%. As for `C/C(=N\NC(=S)NC1CCCCC1)c1cccs1`, the inhibition was 7.94%. For `S=C(NC1CCCC1)N1CCN(c2ccccn2)CC1`, the inhibition was -9.04%.

With `C/C(=N/NC(=O)c1cnccn1)c1ccncc1`, the inhibition is 2.49%. As to `CCNC(=S)N1CCN(c2ccccn2)CC1`, the inhibition is -6.5%. Consider `C/C(=N\NC(=S)NC1CCCCC1)c1ccccc1`, for which the inhibition was 11.5%. Then `C/C(CC(=O)NC1CCCCCC1)=N\NC(=O)c1cnccn1`, with 2.22%; and `CC(=O)c1nccs1`, with -23%; and `C/C(=N\NC(=O)C1CC1)c1cccnc1`, with -3.09%. As for `COc1cc(SC)ccc1C(=O)Nc1ccc2c(c1)CCN2S(C)(=O)=O`, the inhibition was 0.73%. Then `CC(=O)Nc1cc(C(=O)OCC(=O)c2ccc(C)cc2)ccc1C`, with 2.61%.

Take `CCOc1ccc(-c2nc(S(=O)(=O)c3ccccc3)c(N3CCOCC3)o2)cc1`: the inhibition was 6.87%. In the case of `CNC(=O)c1c(NC(=O)C2=COCCO2)sc2c1CCC(C)C2` (centres undefined), the inhibition is -0.48%. On to `COc1ccc(CCN(Cc2ccccn2)C(=S)Nc2ccccc2F)cc1OC`, for which the inhibition is 2.66%. Regarding `Cc1cccc(N2CCN(C(=O)CCn3c(=O)[nH]c4ccsc4c3=O)CC2C)c1` (centres undefined), the inhibition is 14.2%. For the compound `CC(C)[C@H](NC(=O)OCc1ccccc1)C(=O)OCC(=O)Nc1ccc(N2CCOCC2)cc1`, the inhibition is -2.26%. As to `O=C(CSc1nnc(-c2ccccn2)o1)Nc1ccccc1`, the inhibition is -0.31%.

As for `O=C(CSc1ccccn1)Nc1ccc(NC(=O)CSc2ccccn2)cc1`, the inhibition was 3.94%. Consider `O=C(CSc1ncccn1)Nc1ccccc1`, for which the inhibition was -12.3%. Then `O=C(CSc1ccc(C(F)(F)F)cn1)Nc1ccccc1`, with -2.05%; and `O=C(N/N=C/C1CC2CCC1C2)c1ccc2c(c1)OCO2` (centres undefined), with 4.78%.

Consider `Cc1ccccc1C(=O)c1cccn1CC(=O)NCCCc1ccccc1`, for which the inhibition was -0.87%.

Consider `CCOC(=O)c1c(C)[nH]c(C(=O)OCc2ccc(F)cc2)c1C`, for which the inhibition is -5.78%. Take `CCOC(=O)C1=C(c2ccccc2)NC(=O)NC1c1ccc(OCC#N)c(OC)c1` (centres undefined): the inhibition is 1.47%. With `CCOC(=O)C1=C(c2ccccc2)NC(=O)NC1c1ccc(OC)c(OC)c1` (centres undefined) the figure was -15.2%; with `CCOc1ccc(C2NC(=O)NC(C)=C2C(=O)OCc2ccccc2)cc1` (centres undefined), -2.43%. With `CCOC(=O)C1=C(COc2ccccc2)NC(=O)NC1c1ccc(Cl)cc1` (centres undefined), the inhibition is 3.45%. On to `CCOC(=O)[C@@H]1[C@H]2COc3cc(OC)ccc3[C@@H]2N2C(=O)N(c3cccc(C)c3)C(=O)[C@]12C`, for which the inhibition is 2.49%. For `COc1ccc(C2=CC(c3ccc(OC)c(OC)c3)c3c(c4ccccc4oc3=O)O2)cc1OC` (centres undefined), the inhibition is 26.9%. Then `Cc1ccc(NC2(C(N)=O)CCCC2)cc1`, with -3.06%; and `CCC1=C(C)C(N2CCOCC2)=NP(N2CCOCC2)(N2CCOCC2)=N1`, with 3.31%; and `CCC(Sc1nc(C)cc(=O)[nH]1)C(=O)Nc1sc2c(c1C#N)CCCC2` (centres undefined), with -5.51%. As to `N#Cc1cc(NC2CCCC2)c([N+](=O)[O-])cc1C#N`, the inhibition was 12.5%. Then `CCCCCCNc1c([N+](=O)[O-])cc(C)cc1[N+](=O)[O-]`, with 28.9%; and `Cc1cc([N+](=O)[O-])c(NCCCCCCO)c([N+](=O)[O-])c1`, with 11%; and `Cc1cc(C(=O)NC2CCCCCCC2)ccc1[N+](=O)[O-]`, with -15.4%. With `CCCn1c2ccccc2c2cnn(CC(=O)NCCCOC)c(=O)c21` the figure was 0.78%; with `CCN(CC(=O)Nc1c(F)cccc1F)C(=O)CNC(=O)c1ccco1`, -4.3%; with `CN1c2ccccc2N(C)C1(C)c1ccccc1`, 14.4%. Consider `CN1c2cccc3cccc(c23)N(C)C1(C)C`, for which the inhibition is 20.9%. Regarding `CC(C(c1ccc2c(c1)OCO2)c1c(N)n(C)c(=O)n(C)c1=O)[N+](=O)[O-]` (centres undefined), the inhibition was -16.4%. On to `COc1ccc(NC(=O)CSc2nnc3ccc(-c4cccnc4)nn23)cc1OC`, for which the inhibition was -19.3%. With `COC(=O)c1ccc(C(=O)NC(=S)Nc2ccc3nc(SC)sc3c2)cc1`, the inhibition is -0.55%. As for `NS(=O)(=O)c1cccc(NC(=O)COC(=O)COc2ccc3ccccc3c2)c1`, the inhibition is -0.29%. Take `O=C(N/N=C/c1cccs1)c1ccc2c(c1)OCO2`: the inhibition was 8.44%. On to `CN(C)c1ccc2c(c1)OC(N)=C(C#N)C2c1cccc(F)c1` (centres undefined), for which the inhibition is -65.2%.

For the compound `Nc1n[nH]c(N)c1N=Nc1cccc(F)c1`, the inhibition was 1.03%. With `CN(C)c1ccc(N=Nc2ccc(C(=O)O)cc2)cc1`, the inhibition is -2.64%. With `CC(=O)c1ccc(N=Nc2ccc(N(C)C)cc2)cc1` the figure was 13%; with `Cc1c(Cl)c(C(F)(F)F)nn1CC(=O)NN`, 3.69%; with `O=C(NCc1ccccn1)/C(=C/c1ccco1)NC(=O)c1ccccc1`, 1.38%. In the case of `CCOC(=O)N1CCN(C(=O)c2sc3nc(-c4ccc(F)cc4)cn3c2C)CC1`, the inhibition was -1.44%. `O=C(Cc1ccccc1)Nn1c(-c2ccccc2F)nc2ccccc2c1=O`: the inhibition was -1.28%.

As for `CC1(O)CC2CC1C(C(=O)O)C2C(=O)O` (centres undefined), the inhibition is -2.28%. As for `CCn1cc([N+](=O)[O-])c(C(=O)N2CCCc3ccccc32)n1`, the inhibition is 4.06%. `COc1ccc(F)cc1S(=O)(=O)n1cnc2ccccc21`: the inhibition was 2.94%. With `CCOc1ccc(OCCCC(=O)O)cc1`, the inhibition is -12.4%. As for `CN1CCN(c2ccc(NC(=O)c3ccc(-c4ccc(Cl)cc4)o3)cc2)CC1`, the inhibition is 6.66%.

As to `COC(=O)c1ccc(N2CCN(C)CC2)c(NC(=O)c2ccc(-c3ccc(Cl)cc3)o2)c1`, the inhibition was -4.26%.

`N#C/C(=C\c1ccc(OCc2ccccc2)cc1)C(N)=O`: the inhibition is 4.02%.

Consider `CCn1c(=O)n(CC)c2cc(N3CCCC3)c(NC(=O)c3cc(Cl)ccc3OC)cc21`, for which the inhibition was 12.7%. Turning to `CN1CCN(/N=C/c2cccc(Cl)c2Cl)CC1`, the inhibition is 3.86%. As for `CN1CCN(/N=C/c2ccc(-c3ccccc3)cc2)CC1`, the inhibition was 10.8%. Then `Cc1ccc(C)c(OCCSc2nnc(C)c(=O)[nH]2)c1`, with -14.8%. On to `Cc1ccc(S(=O)(=O)N2CCCC(C(=O)N3CCC4(CC3)OCCO4)C2)cc1` (centres undefined), for which the inhibition is 2.04%. With `COc1ccc(S(=O)(=O)N(CCC(=O)O)Cc2ccccc2)cc1` the figure was -3.39%; with `COc1cc(/C=N/NC(=O)c2cccnc2)cc(Br)c1O`, 3.86%.

As for `O=C(N/N=C/c1cc2c(cc1Br)OCO2)c1cccnc1`, the inhibition was 3.42%.

As to `O=C(N/N=C/c1cc(Br)c(O)c(Br)c1)c1cccnc1`, the inhibition is -2.33%. On to `O=C(N/N=C/c1cc(Br)c(Br)o1)c1cccnc1`, for which the inhibition is 4.32%. Regarding `Cc1ccc(N(CC(=O)NCc2ccccn2)S(=O)(=O)c2ccccc2)cc1Cl`, the inhibition is -3.75%.

In the case of `Cc1ccc(NC(=O)CCN2C(=O)CSC2=O)cc1`, the inhibition was -13.2%.

As to `CCCCN1C(=O)/C(=C2/Sc3ccc(OC)cc3N2CC)SC1=S`, the inhibition is -6.84%. With `COc1cc2c3c(c1)-c1c(sn(-c4cc(OC)ccc4OC)c1=S)C(C)(C)N3C(=O)C2=O`, the inhibition is 7.42%. In the case of `COc1ccc2c(c1)-c1c(sn(-c3ccccc3)c1=S)C(C)(C)N2`, the inhibition is 0.13%.

Regarding `COc1ccc(N2CCN(C(=O)c3ccc(Cl)c(S(=O)(=O)N4CCOCC4)c3)CC2)cc1`, the inhibition is -0.24%. In the case of `CN(C)c1c(-c2ccccc2)cc(-c2ccccc2)[nH]c1=O`, the inhibition was -13.7%. For the compound `O=C(O)c1cccc(N2C(=O)/C(=C/c3ccc([N+](=O)[O-])cc3)C=C2c2ccccc2)c1`, the inhibition is 15.9%. Then `O=C1/C(=C/c2ccc([N+](=O)[O-])cc2)C=C(c2ccccc2)N1c1ccccc1`, with 16.3%. Turning to `CSCCC(NC(=O)c1ccccc1)C(=O)N1CCN(C(=O)c2ccccc2)CC1` (centres undefined), the inhibition is -5.85%. Turning to `C[C@H](CO)N1C[C@H](C)[C@@H](CN(C)S(=O)(=O)c2ccc(F)cc2)Oc2c(NS(=O)(=O)c3ccccc3)cccc2C1=O`, the inhibition is -4.12%.

As to `Cc1oc(-c2cccc(Cl)c2)nc1CN1CCC(C(=O)NCc2cccnc2)CC1`, the inhibition is 9.09%.

(Values after PubChem BioAssay AID504329 (Southern Research Specialized Biocontainment Screening …, 2011).)
